Several values for one entry are separate records, joined by “and”; a condition that tells them apart may be missing. Identical values can stand only once. Hit rate of the full screen: of about 5,500 compounds, about 2,000 (36%) were called active. Not shown: some 18% with an inconclusive outcome. Rule as the data show it: active = normalized growth mostly below about 0.91 (no sharp cut-off); inconclusive = no clear call, values can overlap the other calls; inactive = mostly above about 0.92. The list shows a part of the results.
Test: chemical genetic growth profiling, strain panel (AID 1159580);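 also: tested at 20 µM; growth read once vehicle control cultures reached saturation at 30 °C; 1 = growth at the plate median or of vehicle wells; lower values mean less growth of the strain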
Details: S. cerevisiae deletion strains, growth OD

CC(C)c1ccc2c(c1)CCC1[C@](C)(CN)CCC[C@]21C (stereo partly specified)
normalized growth (locus YAL013W, strain DEP1, stronger effect = lower value): 0.598 (active)
normalized growth (locus YAL021C, strain ccr4, stronger effect = lower value): 0.819 (active)
normalized growth (locus YAL026C, strain drs2, stronger effect = lower value): 0.0819 (active)
normalized growth (locus YAL030W, strain snc1, stronger effect = lower value): 1.01 (inactive)
normalized growth (locus YBL061C, strain skt5, stronger effect = lower value): 1.01 (inactive)
normalized growth (locus YBR009C, strain hhf1, stronger effect = lower value): 0.927 (inactive)
normalized growth (locus YBR021W, strain FUR4, stronger effect = lower value): 0.392 (active)
normalized growth (locus YBR023C, strain chs3, stronger effect = lower value): 0.947 (inactive)
normalized growth (locus YBR171W, strain sec66, stronger effect = lower value): 1.02 (inactive)
normalized growth (locus YBR229C, strain ROT2, stronger effect = lower value): 0.925 (inactive)
normalized growth (locus YBR231C, strain swc5, stronger effect = lower value): 0.974 (inactive)
normalized growth (locus YBR279W, strain paf1, stronger effect = lower value): 0.976 (inactive)
normalized growth (locus YCL011C, strain gbp2, stronger effect = lower value): 0.942 (inactive)
normalized growth (locus YCL016C, strain dcc1, stronger effect = lower value): 0.952 (inactive)
normalized growth (locus YCL029C, strain bik1, stronger effect = lower value): 0.652 (active)
normalized growth (locus YCL061C, strain MRC1, stronger effect = lower value): 0.983 (inactive)
normalized growth (locus YCL069W, strain vba3, stronger effect = lower value): 1 (inactive)
normalized growth (locus YCR088W, strain abp1, stronger effect = lower value): 1.01 (inactive)
normalized growth (locus YDL005C, strain med2, stronger effect = lower value): 1.03 (inactive)
normalized growth (locus YDL035C, strain GPR1, stronger effect = lower value): 0.253 (active)
normalized growth (locus YDL040C, strain nat1, stronger effect = lower value): 1.01 (inactive)
normalized growth (locus YDL074C, strain BRE1, stronger effect = lower value): 0.45 (active)
normalized growth (locus YDL101C, strain DUN1, stronger effect = lower value): 0.199 (active)
normalized growth (locus YDL134C, strain PPH21, stronger effect = lower value): 0.486 (active)
normalized growth (locus YDL185W, strain tfp1, stronger effect = lower value): 0.88 (active)
normalized growth (locus YDL192W, strain arf1, stronger effect = lower value): 0.0814 (active)
normalized growth (locus YDR001C, strain nth1, stronger effect = lower value): 1.02 (inactive)
normalized growth (locus YDR069C, strain doa4, stronger effect = lower value): 0.839 (active)
normalized growth (locus YDR101C, strain arx1, stronger effect = lower value): 0.13 (active)
normalized growth (locus YDR137W, strain rgp1, stronger effect = lower value): 1.03 (inactive)
normalized growth (locus YDR150W, strain NUM1, stronger effect = lower value): 0.786 (active)
normalized growth (locus YDR159W, strain sac3, stronger effect = lower value): 1.02 (inactive)
normalized growth (locus YDR162C, strain NBP2, stronger effect = lower value): 0.0633 (active)
normalized growth (locus YDR195W, strain ref2): 1.1 (inactive)
normalized growth (locus YDR297W, strain sur2, stronger effect = lower value): 0.992 (inactive)
normalized growth (locus YDR318W, strain mcm21, stronger effect = lower value): 0.457 (active)
normalized growth (locus YDR334W, strain swr1, stronger effect = lower value): 1.01 (inactive)
normalized growth (locus YDR335W, strain msn5, stronger effect = lower value): 0.969 (inactive)
normalized growth (locus YDR388W, stronger effect = lower value): 0.284 (active)
normalized growth (locus YDR392W, strain spt3, stronger effect = lower value): 0.5 (active)
normalized growth (locus YDR502C, strain sam2, stronger effect = lower value): 0.0848 (active)
normalized growth (locus YEL003W, strain gim4, stronger effect = lower value): 0.927 (inactive)
normalized growth (locus YEL037C, strain rad23, stronger effect = lower value): 1.01 (inactive)
normalized growth (locus YEL061C, strain CIN8 (second series), stronger effect = lower value): 1.01 (inactive)
normalized growth (locus YEL061C, strain CIN8, stronger effect = lower value): 0.65 (active)
normalized growth (locus YER015W, strain faa2, stronger effect = lower value): 0.951 (inactive)
normalized growth (locus YER016W, strain bim1, stronger effect = lower value): 1.02 (inactive)
normalized growth (locus YER110C, stronger effect = lower value): 0.684 (active)
normalized growth (locus YER111C, strain swi4, stronger effect = lower value): 1.03 (inactive)
normalized growth (locus YER155C, strain BEM2 (second series), stronger effect = lower value): 0.367 (active)
normalized growth (locus YER167W, strain BCK2, stronger effect = lower value): 0.661 (active)
normalized growth (locus YFR010W, strain ubp6, stronger effect = lower value): 0.811 (active)
normalized growth (locus YGL078C, strain dbp3, stronger effect = lower value): 0.906 (active)
normalized growth (locus YGL086W, strain mad1, stronger effect = lower value): 0.167 (active)
normalized growth (locus YGL167C, strain pmr1, stronger effect = lower value): 1.01 (inactive)
normalized growth (locus YGL173C, strain kem1, stronger effect = lower value): 0.971 (inactive)
normalized growth (locus YGL227W, strain vid30, stronger effect = lower value): 1.02 (inactive)
normalized growth (locus YGL240W, strain doc1, stronger effect = lower value): 0.959 (inactive)
normalized growth (locus YGL248W, strain PDE1, stronger effect = lower value): 0.368 (active)
normalized growth (locus YGL253W, strain hxk2, stronger effect = lower value): 0.973 (inactive)
normalized growth (locus YGR078C, strain PAC10, stronger effect = lower value): 0.334 (active)
normalized growth (locus YGR135W, strain pre9, stronger effect = lower value): 0.117 (active)
normalized growth (locus YGR229C, strain SMI1, stronger effect = lower value): 0.0707 (active)
normalized growth (locus YGR252W, strain gcn5, stronger effect = lower value): 0.174 (active)
normalized growth (locus YHR013C, strain ard1, stronger effect = lower value): 0.886 (inactive)
normalized growth (locus YHR027C, strain rpn1, stronger effect = lower value): 1.02 (inactive)
normalized growth (locus YHR030C, strain SLT2, stronger effect = lower value): 0.183 (active) and 0.967 (inactive)
normalized growth (locus YHR079C, strain IRE1 (second series), stronger effect = lower value): 0.646 (active)
normalized growth (locus YHR079C, strain IRE1, stronger effect = lower value): 0.964 (inactive)
normalized growth (locus YHR094C, strain hxt1, stronger effect = lower value): 0.949 (inactive)
normalized growth (locus YHR129C, strain ARP1, stronger effect = lower value): 0.701 (active)
normalized growth (locus YHR142W, strain chs7, stronger effect = lower value): 0.89 (inactive)
normalized growth (locus YHR200W, strain rpn10, stronger effect = lower value): 0.162 (active)
normalized growth (locus YIL066C, strain RNR3, stronger effect = lower value): 0.34 (active)
normalized growth (locus YIL073C, strain SPO22, stronger effect = lower value): 0.147 (active)
normalized growth (locus YIL125W, strain kgd1, stronger effect = lower value): 0.961 (inactive)
normalized growth (locus YIR030C, strain dcg1, stronger effect = lower value): 0.19 (active)
normalized growth (locus YJL092W, strain hpr5, stronger effect = lower value): 0.991 (inactive)
normalized growth (locus YJL095W, strain BCK1 (second series), stronger effect = lower value): 0.995 (inactive)
normalized growth (locus YJL095W, strain BCK1, stronger effect = lower value): 0.108 (active) and 0.995 (inactive)
normalized growth (locus YJL115W, strain asf1, stronger effect = lower value): 1.01 (inactive)
normalized growth (locus YJL129C, strain trk1, stronger effect = lower value): 0.954 (inactive)
normalized growth (locus YJL134W, strain LCB3, stronger effect = lower value): 0.987 (inactive)
normalized growth (locus YJL154C, strain vps35, stronger effect = lower value): 1.02 (inactive)
normalized growth (locus YJL164C, strain tpk1, stronger effect = lower value): 0.931 (inactive)
normalized growth (locus YJL166W, strain qcr8, stronger effect = lower value): 0.894 (active)
normalized growth (locus YJL168C, strain set2, stronger effect = lower value): 0.714 (active)
normalized growth (locus YJL187C, strain SWE1 (second series), stronger effect = lower value): 0.243 (active)
normalized growth (locus YJR043C, strain POL32, stronger effect = lower value): 0.635 (active)
normalized growth (locus YJR066W, strain TOR1, stronger effect = lower value): 0.919 (inactive)
normalized growth (locus YJR075W, strain HOC1, stronger effect = lower value): 0.392 (active)

Reference: PubChem BioAssay AID1159580 (chemical genetic matrix, 2015)
